Data as given in PubChem BioAssay (NCI).
This is part of a sample that, as a whole, favours compounds with a hit. Of some 83,000 tested, about 20% had one in any assay.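 Method: cells in 96-well plates; compound added at one concentration; 48 h incubation; percent growth measured; values under 10 scored active.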 Active and inactive are the calls of the source.

System: HOP-92 NSCLC
Assay: NCI-60 one-dose screen, 48 h (100 = growth as untreated, 0 = no growth, -100 = all killed)
Details: 10 µM unless noted

| Compound | growth |
| --- | --- |
| O=C1NN(c2ccccc2)C(c2ccc(Cl)cc2)N2CCC[C@H]12 (stereo partly drawn) | 100% (inactive) |
| Nc1ccccc1NS(=O)(=O)c1ccc(Cl)cc1 | 78.8% (inactive) |
| CCCCCCN1C(=O)CN=C1Nc1ccc2cc3ccc(NC4=NCC(=O)N4CCCCCC)cc3nc2c1 | 82.9% (inactive) |
| Nc1n[nH]c2cccc(C#Cc3cccc(NC(=O)c4cc(N5CCOCC5)cc(C(F)(F)F)c4)c3)c12 | 34.1% (inactive) |
| Cc1cnc(SCc2ccc(Cl)cc2Cl)nc1Nc1ccc(Cl)c(Cl)c1 | 76% (inactive) |

System: A549/ATCC NSCLC
Assay: as above
Details: 10 µM unless noted

| Compound | growth |
| --- | --- |
| COc1ccc(/C=C/C(=O)/C=C(/C=C/c2ccc(OC)c(OC)c2)OB(F)F)cc1OC | 60.8% (inactive) |
| COc1cc(/C=C/C(=O)/C=C/c2cc3ccc(Cl)cc3[nH]c2=O)ccc1O | 79.8% (inactive) |
| CCCCn1c(=O)c(/C=C/C(=O)/C=C/c2cc3ccccc3n(CCCC)c2=O)cc2ccccc21 | -0.936% (active) |
| COc1ccc(-c2nc(C#N)c(NCC(c3ccco3)N3CCCC3)o2)cc1 (stereo not drawn) | 43.7% (inactive) |
| N#C/C(=C/c1ccc(O)c([N+](=O)[O-])c1)c1nc(-c2ccc([N+](=O)[O-])cc2)cs1 | 27.1% (inactive) |
| C=C1C(=O)O[C@H]2[C@H]1CC/C(COC(=O)CCCCC(=O)OC/C1=C/CC[C@@]3(C)O[C@H]3[C@H]3OC(=O)C(=C)[C@@H]3CC1)=C\CC[C@@]1(C)O[C@@H]21 | 94.9% (inactive) |
| CCOC(=O)c1c(C(F)(F)F)n([O-])c2ccc(Cl)cc2[n+]1=O | -39.6% (active) |
| COc1ccc(-c2nc(C#N)c(NCC(c3ccc(Cl)cc3)N3CCCCC3)o2)cc1 (stereo not drawn) | 93.5% (inactive) |
| O=CN1N=C(c2ccc(Cl)cc2)CC1c1cccc(Nc2ccnc3cc(C(F)(F)F)ccc23)c1 (stereo not drawn) | 61.4% (inactive) |
| O=C(CCCCCCCCC(=O)Nc1cccc(C2=NCCN2)c1)Nc1cccc(C2=NCCN2)c1 | 96.6% (inactive) |
| CCOC(=O)C1CCN(S(=O)(=O)/N=C2/NC(=O)NC2=C(Cl)Cl)CC1 | 21% (inactive) |
| S=c1ssnc1-c1cc2ccccc2o1 | 88.2% (inactive) |
| NS(=O)(=O)c1ccc(C2C3=C(CCCC3=O)OC3=C2C(=O)c2ccccc2C3=O)cc1 (stereo not drawn) | -34.9% (active) |
| C=C1C(=O)O[C@H]2[C@H]1CCC(/C=N/c1ncc(Br)cc1N)=C\CC[C@@]1(C)O[C@@H]21 | 57.4% (inactive) |
| C#Cc1ccccc1NC(=O)c1sc2nc3c(cc2c1N)CCCCC3 | 99.2% (inactive) |
| NS(=O)(=O)c1ccc(-n2nc(-c3ccccc3)ccc2=O)cc1 | 112% (inactive) |
| COc1ccc(-c2nnc(N3CCN(C(=O)CN4CCN(c5ccc(OC)cc5)CC4)CC3)nc2-c2ccc(OC)cc2)cc1 | 59.1% (inactive) |
| N#Cc1ccc(Oc2ccc3ccc(=O)oc3c2)cc1 | 109% (inactive) |
| CC1CCCN(CCCCCOc2ccc3oc4ccccc4c(=O)c3c2)C1 (stereo not drawn) | 68.7% (inactive) |

| Compound | growth |
| --- | --- |
| CS(=O)(=O)O[C@@H]1C(=O)N(c2cc3c4ccccc4ccc3c3ccccc23)[C@H]1c1ccc(F)cn1 | 47.1% (inactive) |
| C=C1C(=O)O[C@H]2[C@H]1CC/C(C=Nc1c(N)cc(F)cc1Br)=C\CC[C@@]1(C)O[C@@H]21 | 78.8% (inactive) |
| Cc1ccc(SC2c3ccc(C)cc3Oc3nc(N)c(C#N)c(N)c32)cc1 (stereo not drawn) | 101% (inactive) |
| O=C(Nc1nccs1)c1noc2ccccc12 | 95.7% (inactive) |
| C=C(C)[C@@H]1CC[C@]2(C(=O)OCCCC[P+](c3ccccc3)(c3ccccc3)c3ccccc3)CC[C@]3(C)[C@H](CC[C@@H]4[C@@]5(C)CC[C@H](OC(=O)C(Cl)Cl)C(C)(C)[C@@H]5CC[C@]43C)[C@@H]12 | 0.629% (active) |
| Cc1cc2ccccc2c[n+]1CC(=O)c1ccc(-c2ccccc2)cc1 | 53.3% (inactive) |
| O=C1Nc2ccc(Cl)cc2/C1=N/c1nc(-c2ccc(F)cc2)cs1 | 43.6% (inactive) |
| COc1cc(/C=N/Nc2nc(-c3ccc(F)cc3)c(C#N)c(N3CCOCC3)n2)ccc1O | 89.6% (inactive) |
| C=C(C)[C@@H]1CC[C@]2(C(=O)N=C=S)CC[C@]3(C)[C@H](CC[C@@H]4[C@@]5(C)CCC(=O)C(C)(C)[C@@H]5CC[C@]43C)[C@@H]12 | 26.2% (inactive) |
| CC1(C)[C@@H](O)CC[C@]2(C)[C@H]3CC[C@@H]4[C@H]5[C@H](c6cn(-c7ccccc7)nn6)CC[C@]5(CO)CC[C@@]4(C)[C@]3(C)CC[C@@H]12 | 74.5% (inactive) |
| COc1cc(/C=C/C(=O)c2ccc(NC(=O)CSc3nnc(-c4cc(OC)c(OC)c(OC)c4)n3-c3ccccc3)cc2)cc(OC)c1OC | 20.2% (inactive) |
| O=c1c2ccccc2n(CC(O)CN2CCCC2)c2c(Br)cccc12 (stereo not drawn) | 87% (inactive) |
| COc1cc(-c2cn(-c3ccc(Cl)c(Cl)c3)c(=O)[nH]2)cc(OC)c1OC | 89.7% (inactive) |
| COC(=O)c1ccc2c(c1)n(Cc1ccc3ccccc3c1)c[n+]2Cc1ccc2ccccc2c1 | 75% (inactive) |
| O=C1NN(c2ccccc2)C(c2ccc(Cl)cc2)N2CCC[C@H]12 (stereo partly drawn) | 103% (inactive) |
| Nc1ccccc1NS(=O)(=O)c1ccc(Cl)cc1 | 107% (inactive) |
| CCCCCCN1C(=O)CN=C1Nc1ccc2cc3ccc(NC4=NCC(=O)N4CCCCCC)cc3nc2c1 | 74.5% (inactive) |
| Nc1n[nH]c2cccc(C#Cc3cccc(NC(=O)c4cc(N5CCOCC5)cc(C(F)(F)F)c4)c3)c12 | 69.5% (inactive) |
| Cc1cnc(SCc2ccc(Cl)cc2Cl)nc1Nc1ccc(Cl)c(Cl)c1 | 78.2% (inactive) |
